SMILES strings stand for the structures. Results filed as inconclusive are left out. The source made the active and inactive calls. Calls follow the shape of the dose curve; as a rule, active = well fitted inhibition curve with a large enough effect; inconclusive = small, poorly fitted or top-dose-only effect; inactive = flat fitted curve, though single readings scatter. Peptide text beside a SMILES is read from it. * marks the point of attachment. Hexanoyl = CCCCCC(=O)*

This test has as its target Aldehyde dehydrogenase, mitochondrial (Homo sapiens) (UniProt P05091). The experiment in a line: qHTS for Inhibitors of the Aldehyde Dehydrogenase Family (ALDH2) Primary screen (AID 2061308).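 Also: plate controls were vehicle for no effect and reference inhibitor for full effect; nearly all actives have a fitted effect of over 55% in size.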 The settings on record: ALDH2 enzyme inhibition qHTS, 1536-well; series mostly up to 56 µM; activity change, negative = inhibition: at the top concentration.
On to `CC(O)(C(=O)O)C1CCC2(C)C1CCC1(C)C2CCC2C3(C)CCC(O)C(C)(COC4OC(CO)C(O)C(O)C4O)C3CCC21C` (stereo not drawn), for which the “activity change, negative = inhibition” value is -10.1% [at 16.9 µM] (inactive).
On to `CC1(C)CC[C@]2(C(=O)O)CC[C@]3(C)C(=CCC4[C@@]5(C)CCC(O[C@@H]6OC[C@H](O)[C@H](O)[C@H]6O[C@@H]6O[C@H](CO)[C@@H](O)[C@H](O)[C@H]6O)[C@@](C)(CO)C5CC[C@]43C)[C@@H]2C1` (stereo partly drawn), for which the “activity change, negative = inhibition” value was -15.3% [at 16.9 µM] (inactive).
As to `Cc1cc(C)c(NC(=O)N(Cc2ccc3c(c2)Cc2ccccc2-3)C2CCCCCC2)c(C)c1`, the “activity change, negative = inhibition” value is 12.7% (inactive).
With `N#Cc1cccc(-c2nc(-c3cccnc3)no2)c1`, the “activity change, negative = inhibition” value was 16.2% [at 28 µM] (inactive).
The result for `C=C1C(=O)OC2/C=C(\C)CC3C=C(CC/C=C(\C)CCC12)C(=O)O3` (stereo not drawn) reads 7.5% (inactive).
Regarding `CC1(C)CC[C@]2(C(=O)O)CC[C@]3(C)C(=CCC4[C@@]5(C)CC[C@H](O[C@@H]6O[C@H](CO)[C@@H](O)[C@H](O)[C@H]6O[C@@H]6O[C@H](CO)[C@@H](O)[C@H](O)[C@H]6O)[C@@](C)(CO)C5CC[C@]43C)[C@@H]2C1` (stereo partly drawn), the “activity change, negative = inhibition” value was 20.1% [at 16.9 µM] (inactive).
As for `COc1ccc(/C=C\C(=O)O)c(O[C@@H]2O[C@H](CO)[C@@H](O)[C@H](O)[C@H]2O)c1`, the figure is -0.453% (inactive); as for `Cc1ccc2c(n1)Oc1ccc(C(C)C(=O)OCC(=O)N(C)C)cc1C2` (stereo not drawn), 4.45% (inactive); as for `C=C1CC2OC(=O)C(COC)C2C(OC(=O)/C(C)=C\C)CC2(C)OC1=CC2=O` (stereo not drawn), 9.1% (inactive).
The result for `Cc1ccc([C@@H]2CC=C(C(=O)O)[C@H](c3ccc(C(C)(C)C)cc3)N2S(=O)(=O)c2ccc(C)cc2)cc1` reads -0.0598% (inactive).
For `C=C1CC2C3(C)C(OC(C)=O)CC(=O)OC(C)(C)C3C(O)C(OC(C)=O)C2(C)C2C(=O)OC(C)C(=O)C12C` (stereo not drawn), the “activity change, negative = inhibition” value is 13.8% [at 28 µM] (inactive).
In the case of `CC(=O)Nc1ccn(C2COC(COC(=O)c3ccccc3)O2)c(=O)n1` (stereo not drawn), the “activity change, negative = inhibition” value is 9.2% (inactive).
The result for `O=C(O)c1cccc(CN2C(=O)/C(=C(\c3ccccc3)c3ccc(Cl)cc3)c3ccccc32)c1` reads -0.685% (inactive).
Regarding `C/C=C1/C[N+](C)([O-])C2Cc3c([nH]c4ccccc34)C(=O)CC1C2C(=O)OC` (stereo not drawn), the “activity change, negative = inhibition” value was 6.66% (inactive).
In the case of `CCCCCC(=O)N1CCC[C@H]1C(=O)N[C@@H](Cc1ccc(O)cc1)C(=O)OC` (Hexanoyl-Pro-Tyr-OMe), the “activity change, negative = inhibition” value was 2.43% (inactive).
As for `C[C@@H]1O[C@@H](O[C@H]2[C@H](OC(=O)[C@]34CCC(C)(C)C[C@H]3C3=CCC5[C@@]6(C)C[C@@H](O)[C@@H](O[C@@H]7O[C@H](CO)[C@@H](O)[C@H](O)[C@H]7O)[C@@](C)(CO)C6[C@H](O)C[C@@]5(C)[C@]3(C)CC4)OC[C@H](O)[C@@H]2O)[C@H](O)[C@H](O[C@@H]2OC[C@](O)(CO)[C@H]2O)[C@H]1O[C@@H]1OC[C@@H](O)[C@H](O[C@H]2O[C@H](C)[C@@H](O)[C@H](O)[C@@H]2O)[C@H]1O` (stereo partly drawn), the activity change, negative = inhibition was 9.79% [at 11.2 µM] (inactive).
With `C=C(C(=O)O)[C@H]1C[C@]2(C)[C@@H](O)CC[C@]23O[C@H]1C[C@@H]3C`, the “activity change, negative = inhibition” value was -1.76% (inactive).
For `CC1(C(=O)O)CCCC2(C)C1CCC13CC(CCC21)C1(CO)OC31` (stereo not drawn), the “activity change, negative = inhibition” value was 30.1% (inactive).

Values taken from PubChem BioAssay (NCATS).
